PubChem BioAssay (NCATS)
Several values for one entry are separate records, joined by “and”; a condition that tells them apart may be missing. Identical values can stand only once. Records with an inconclusive call do not appear. Activity calls are given as the source filed them. Unless noted, calls follow the shape of the dose curve; as a rule, active = well fitted curve in the direction sought with a large enough effect; inconclusive = small, poorly fitted or top-dose-only effect, or another doubt; inactive = no such curve, though single readings can be large; an effect the other way counts as inactive or inconclusive.

Experiments:
[1] = target: Cytochrome P450 1A2 (Homo sapiens) (UniProt P05177); test: p450-cyp1a2 (AID 410; calls by dose curve; also: potency is read from the fitted curve at half-maximal effect;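 as to activity change, negative = inhibition: -100% = full effect of reference inhibitor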)
In short: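 Luminescent demethylation readout: Luciferin-ME (100uM, equal to Km) turned over by 20nM CYP1A2 for 60 min at room temperature after NADPH regeneration addition, following 10 min compound preincubation. Normalization used 57 uM furafylline as full inhibition.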

[2] = target: Glucocorticoid receptor (Homo sapiens) (UniProt P04150); test: GR-GFP Redistribution (AID 450;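 active = compounds whose dose series gives a full or clear partial fitted curve of increased nuclear translocation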; also: potency is read from the fitted curve at half-maximal effect); details: U2OS GR-GFP nuclear translocation, laser cytometry, 2 h
[3] = target: Glucocorticoid receptor (Homo sapiens) (UniProt P04150); test: GR-EFC Redistribution (AID 451; calls by dose curve; also: potency is read from the fitted curve at half-maximal effect); details: CHO-K1 GR-EFC translocation, beta-gal luminescence, 2 h
In short: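 Translocation of GR-ED fusion to nuclear EA restores b-gal, read by luminescence after 1 h room-temperature detection. Engineered CHO-K1 biosensor cells, 1,000/well, exposed 2 h at 37 C to titrations up to 46 uM final.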

[4] = target: Mitogen-activated protein kinase 10 (Mus musculus) (UniProt Q61831); test: JNK3 AlphaScreen Assay (AID 530; active = well fitted curve in either direction with a large enough effect, not every such curve was filed as active;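 also: kinase came from lysate of stimulated human HepG2 cells; signal reports phosphorylation of biotinylated GST-cJun 1-79 at Ser73 with 10 µM ATP; % is scaled to controls: 0 for no effect and ±100 for the full control effect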)
In short: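 qHTS titrations with 15 min compound pre-incubation before adding ATP (10 uM final). Read-out: AlphaScreen of Ser73-phosphorylated biotin-GST-cJun using HepG2 lysate JNK3 activated by IL-1β and TNFα.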

[5] = target: 3',5'-cyclic-AMP phosphodiesterase 4B (Homo sapiens) (UniProt Q07343); test: qHTS Assay for Inhibitors of PDE-IV (AID 607; active = well fitted activation curve with a large enough effect in the main read-out, with a control signal flat, not every such curve was filed as active; also: % of control where 0% means no effect)
In short: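 Cell-based read-out of cAMP via a modified cyclic nucleotide-gated channel and membrane potential dye (535/590 nm) in HEK293 cells expressing PDE4 endogenously. Compounds tested up to 22.9 uM final; 100 uM RO 20-1724 reference.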

[6] = target: Cytochrome P450 2C9 (Homo sapiens) (UniProt P11712); test: qHTS Assay for Inhibitors and Substrates of Cytochrome P450 2C9 (AID 883); also: nearly all actives have a fitted effect of over 60% in size; also: potency is read from the fitted curve at half-maximal effect
In short: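 Turnover of Luciferin-H (100uM, KM) by 10nM human CYP2C9 was measured over 60 min at 37C with NADPH regeneration; inhibitors and some substrates reduce luminescence. Data normalized to sulphaphenazole 57uM.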

[7] = target: Cytochrome P450 2C19 (Homo sapiens) (UniProt P33261); test: qHTS Assay for Inhibitors and Substrates of Cytochrome P450 2C19 (AID 899); also: nearly all actives have a fitted effect of over 60% in size; also: potency is read from the fitted curve at half-maximal effect
In short: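 Reactions contain 5nM enzyme, 10uM Luciferin-H EGE (KM) and 50mM KPO4; compound preincubates 10 min at 37C, NADPH regeneration starts turnover for 60 min. Luminescence after detection reagent gives activity.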

[8] = AP1 Signaling Pathway (AID 357; active = well fitted curve in either direction with a large enough effect, not every such curve was filed as active;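 also: ME-180 reporter cells stimulated with EGF at its EC50 level; % is scaled to controls: 0 for no effect and ±100 for the full control effect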); details: ME-180 AP-1-bla reporter, EGF-induced, beta-lactamase ratio, 5 h; at 17.2 µM (top of the series) unless noted
In short: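 Beta-lactamase reporter under AP-1 response element, ME-180 background. Stimulus: EC50 EGF. Compound exposure 5 h, 37 °C. Detection: CCF4, 2.5 h RT, 460/530 nm. Values: AC50 from titration.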

[9] = Stat Signaling Pathway (AID 446; active = well fitted curve in either direction with a large enough effect, not every such curve was filed as active;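 also: ME-180 cervical cancer cells given 40 pM IL-6 alongside compound; SIE-controlled beta-lactamase reporter measured as 460/530 nm FRET emission ratio; % is scaled to controls: 0 for no effect and ±100 for the full control effect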)
In short: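 FRET read-out (405 nm excitation, 460/530 nm emission) of a beta-lactamase reporter under a STAT-inducible element in ME-180 cervical carcinoma cells. Cells with compound receive 40 pM IL-6 for 5 h. Values are normalised to AC90 stimulation and AC90 JAK-inhibitor controls.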

[10] = target: Cytochrome P450 2D6 (Homo sapiens) (UniProt P10635); test: qHTS Assay for Inhibitors and Substrates of Cytochrome P450 2D6 (AID 891); also: nearly all actives have a fitted effect of over 60% in size; also: potency is read from the fitted curve at half-maximal effect
In short: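 Luminescent read-out of luciferin formed by 5 nM human CYP2D6 demethylating 30 uM Luciferin-ME EGE (Km level) over 60 min at room temperature after NADPH regeneration addition. Data normalized to full inhibition by 1.43 uM quinidine.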

[11] = target: Guanine nucleotide-binding protein G(i) subunit alpha-1 (Homo sapiens) (UniProt P63096); test: qHTS Assay for Inhibitors of RGS12 GoLoco Motif Activity (Green Fluorophore) (AID 879);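 also: 0% = labeled peptide with Gαi1 and full inhibition = labeled peptide alone without protein; negative values mean loss of peptide binding seen as reduced polarization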
In short: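 A drop in FITC polarization marked displacement of the FITC-tagged RGS12 GoLoco peptide (10 nM) from Gαi1 (50 nM). Compounds were incubated 10 min at room temperature in Tris pH 7.5 buffer containing 150 mM NaCl, 0.1 mM GDP and 0.05% NP40; unlabeled peptide titration served as control.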

[12] = qHTS Assay for Identification of Small Molecule Antagonists for NFkB Signaling Pathway (AID 895; active = well fitted inhibition curve with a large enough effect in the signal ratio, with a control signal flat, not every such curve was filed as active; the % refers to the signal ratio; also: % is scaled to controls: 0 for no effect and ±100 for the full control effect)
In short: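 Beta-lactamase reporter read-out (460 and 530 nm emission ratio, 405 nm excitation, 2 hrs substrate loading RT) after 5 hr stimulation with 10 pM TNF alpha in compound-treated NFkB-bla ME-180 cells in low-serum medium.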

[13] = qHTS Assay for Identification of Small Molecule Agonists for Hypoxia Response Element Signaling Pathway (AID 914; active = well fitted activation curve with a large enough effect in the signal ratio, with a control signal flat, not every such curve was filed as active; the % refers to the signal ratio; also: % of control where 0% means no effect); details: ME-180 (cervical carcinoma) HRE-bla reporter, beta-lactamase ratio, CoCl2, 17 h; activation: hits give high values
In short: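 qHTS titration; ME-180 HRE-bla cells; EC50 CoCl2 co-treatment, 17 h at 37 degrees Celsius; CCF4 dye, ex 405nm, em 460nm and 530nm; %Activity from ratio; AC50.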

[14] = target: Muscarinic acetylcholine receptor M1 (Rattus norvegicus) (UniProt P08482); test: qHTS Assay for Antagonists of Acetylcholine Muscarinic M1 Receptor: Kinetic Measurement of Intracellular Calcium Response (AID 943); also: potency is read from the fitted curve at half-maximal effect; nearly all actives have a fitted effect of over 75% in size
In short: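 Antagonism measured as reduction of carbachol-evoked (EC80, 100 nM final) calcium flux in rat M1-CHO cells after 10 min compound exposure. Fluo-4 signal read kinetically; ratio of maximal to basal fluorescence.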

[15] = target: Pyruvate kinase (Leishmania mexicana) (UniProt Q27686); test: qHTS Validation Assay for Inhibitors of Leishmania Mexicana Pyruvate Kinase (AID 945);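 also: 0% = DMSO only neutral control wells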
In short: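 Read-out: luminescence from PKLight stop/detection reagent, data normalized to DMSO. Reaction: 0.2 nM E451W LmPYK, 0.5 mM PEP, 0.1 mM ADP, pH 7.2, 1 h room temperature.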

[16] = target: Pyruvate kinase PKM (Homo sapiens) (UniProt P14618); test: qHTS Assay for Activators of Human Muscle Pyruvate Kinase (AID 954; active = well fitted curve in the direction sought with a large enough effect, not every such curve was filed as active;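 also: 0% = uninhibited enzyme and -100% = no enzyme or full thiadiazolimine inhibition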)
In short: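 ATP production by PKM2 detected via luciferase luminescence after 1 h room-temperature reaction (0.1 nM enzyme, PEP at Km 0.5 mM, ADP 0.1 mM, pH 7.2 imidazole buffer). Inhibition scaled to no-enzyme control; activation referenced to 0.3 nM enzyme wells.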

[17] = target: Alpha-galactosidase (Coffea arabica) (UniProt Q42656); test: Counterscreen for Glucocerebrosidase Inhibitors: qHTS Assay for Coffee Bean alpha-Galactosidase at pH 4.5 (AID 957);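 also: plate controls were enzyme alone for no effect and no enzyme for full effect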
In short: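 Fluorogenic qHTS at pH 4.5 (citrate buffer with Tween-20): 2 nM enzyme, 80 uM 4-MU-alpha-galactoside substrate, compound titrated 0.7 nM to 77 uM, 20 min room temperature. Glycine/NaOH stop; 4-MU read Ex 365/Em 440; Hill-equation AC50 against no-enzyme and enzyme controls.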

[18] = target: Alpha-galactosidase A (Homo sapiens) (UniProt P06280); test: Counterscreen for Glucocerebrosidase Inhibitors: qHTS Assay for Human alpha-Galactosidase at pH 4.5 (AID 992); also: 0% is about no effect
In short: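 Fluorogenic 1536-well qHTS at pH 4.5 (citrate, Tween-20): 2 nM enzyme, 80 uM 4-MU-alpha-galactoside, 20 min room temperature, NaOH/glycine stop. Titration 0.7 nM to 77 uM, data normalized to no-enzyme and full-activity controls, Hill-fitted AC50.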

[19] = target: alpha-glucosidase (Oryza sativa, rice) (UniProt Q653V4); test: Counterscreen for Glucocerebrosidase Inhibitors: qHTS Assay for Rice alpha-Glucosidase at pH 5.0 (AID 997);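 also: 0% = full activity with enzyme and -100% = basal without enzyme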
In short: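 Endpoint fluorogenic assay at pH 5.0: compounds (0.7 nM to 77 uM) titrated against 4 nM rice enzyme and 400 uM 4-MU-alpha-glucoside for 20 min at room temperature; NaOH/glycine stop, read ex 365/em 440 nm, Hill-fitted AC50.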

[20] = target: Alpha-galactosidase (Coffea arabica) (UniProt Q42656); test: Counterscreen for Glucocerebrosidase Inhibitors: qHTS Assay for Coffee Bean alpha-Galactosidase at pH 5.9 (AID 998);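 also: plate controls were uninhibited enzyme for no effect and no-enzyme basal signal for full effect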
In short: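 Fluorogenic 4-MU substrate hydrolysis, 80 uM substrate and 2 nM coffee bean alpha-galactosidase, pH 5.9 citrate buffer, 20 min at room temperature, then NaOH/glycine stop. Titration 0.7 nM–77 uM, normalized to no-enzyme and enzyme controls, AC50 via Hill equation.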

Glucocorticoid receptor (Homo sapiens), sequence (P04150 whole entry, looked up, the tested form may be a part): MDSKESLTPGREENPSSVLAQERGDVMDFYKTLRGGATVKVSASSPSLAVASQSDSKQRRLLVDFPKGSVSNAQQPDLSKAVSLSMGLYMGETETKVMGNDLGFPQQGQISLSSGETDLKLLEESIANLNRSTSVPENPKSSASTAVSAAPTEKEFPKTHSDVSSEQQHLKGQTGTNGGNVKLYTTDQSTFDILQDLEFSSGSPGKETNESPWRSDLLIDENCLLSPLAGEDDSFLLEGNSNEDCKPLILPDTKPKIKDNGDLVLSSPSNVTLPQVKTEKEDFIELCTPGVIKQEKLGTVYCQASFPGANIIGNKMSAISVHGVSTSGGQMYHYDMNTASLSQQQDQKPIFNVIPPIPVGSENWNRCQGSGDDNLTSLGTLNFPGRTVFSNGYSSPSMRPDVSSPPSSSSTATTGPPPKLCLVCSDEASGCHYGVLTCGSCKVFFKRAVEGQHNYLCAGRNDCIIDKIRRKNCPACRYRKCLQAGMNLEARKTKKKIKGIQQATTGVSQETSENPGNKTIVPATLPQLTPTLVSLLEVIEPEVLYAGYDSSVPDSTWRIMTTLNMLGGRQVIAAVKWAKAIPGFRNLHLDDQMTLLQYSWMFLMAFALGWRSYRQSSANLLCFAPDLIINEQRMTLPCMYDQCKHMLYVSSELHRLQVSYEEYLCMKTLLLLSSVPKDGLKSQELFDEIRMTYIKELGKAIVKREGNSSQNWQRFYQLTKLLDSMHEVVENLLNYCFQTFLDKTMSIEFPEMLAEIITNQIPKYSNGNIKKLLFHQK
Cytochrome P450 2C9 (Homo sapiens), sequence (P11712 whole entry, looked up): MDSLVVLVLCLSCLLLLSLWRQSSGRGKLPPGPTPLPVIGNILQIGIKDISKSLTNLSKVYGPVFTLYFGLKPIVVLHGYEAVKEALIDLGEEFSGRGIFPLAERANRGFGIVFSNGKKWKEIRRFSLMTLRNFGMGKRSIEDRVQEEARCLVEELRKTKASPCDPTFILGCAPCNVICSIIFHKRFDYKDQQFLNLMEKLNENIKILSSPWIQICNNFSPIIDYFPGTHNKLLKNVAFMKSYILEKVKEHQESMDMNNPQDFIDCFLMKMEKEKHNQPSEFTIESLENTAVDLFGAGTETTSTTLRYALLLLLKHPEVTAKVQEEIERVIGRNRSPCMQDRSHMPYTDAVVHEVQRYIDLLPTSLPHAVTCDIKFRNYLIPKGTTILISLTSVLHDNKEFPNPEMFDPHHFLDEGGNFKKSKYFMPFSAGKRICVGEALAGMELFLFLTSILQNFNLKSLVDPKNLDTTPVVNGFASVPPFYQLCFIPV
Cytochrome P450 2C19 (Homo sapiens), sequence (P33261 whole entry, looked up): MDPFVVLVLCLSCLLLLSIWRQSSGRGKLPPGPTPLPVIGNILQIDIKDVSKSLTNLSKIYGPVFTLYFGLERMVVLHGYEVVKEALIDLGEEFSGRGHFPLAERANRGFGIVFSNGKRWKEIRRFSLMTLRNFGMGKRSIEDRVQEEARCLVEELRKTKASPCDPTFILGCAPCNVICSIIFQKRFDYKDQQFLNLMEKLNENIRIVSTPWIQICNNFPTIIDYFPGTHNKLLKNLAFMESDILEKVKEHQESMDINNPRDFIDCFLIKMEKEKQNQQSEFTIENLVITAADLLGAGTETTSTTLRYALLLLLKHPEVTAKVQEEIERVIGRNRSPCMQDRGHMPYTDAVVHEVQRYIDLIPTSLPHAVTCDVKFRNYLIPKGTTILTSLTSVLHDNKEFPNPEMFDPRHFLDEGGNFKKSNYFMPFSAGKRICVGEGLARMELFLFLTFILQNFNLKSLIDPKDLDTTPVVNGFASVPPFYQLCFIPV
3',5'-cyclic-AMP phosphodiesterase 4B (Homo sapiens), sequence (Q07343 whole entry, looked up): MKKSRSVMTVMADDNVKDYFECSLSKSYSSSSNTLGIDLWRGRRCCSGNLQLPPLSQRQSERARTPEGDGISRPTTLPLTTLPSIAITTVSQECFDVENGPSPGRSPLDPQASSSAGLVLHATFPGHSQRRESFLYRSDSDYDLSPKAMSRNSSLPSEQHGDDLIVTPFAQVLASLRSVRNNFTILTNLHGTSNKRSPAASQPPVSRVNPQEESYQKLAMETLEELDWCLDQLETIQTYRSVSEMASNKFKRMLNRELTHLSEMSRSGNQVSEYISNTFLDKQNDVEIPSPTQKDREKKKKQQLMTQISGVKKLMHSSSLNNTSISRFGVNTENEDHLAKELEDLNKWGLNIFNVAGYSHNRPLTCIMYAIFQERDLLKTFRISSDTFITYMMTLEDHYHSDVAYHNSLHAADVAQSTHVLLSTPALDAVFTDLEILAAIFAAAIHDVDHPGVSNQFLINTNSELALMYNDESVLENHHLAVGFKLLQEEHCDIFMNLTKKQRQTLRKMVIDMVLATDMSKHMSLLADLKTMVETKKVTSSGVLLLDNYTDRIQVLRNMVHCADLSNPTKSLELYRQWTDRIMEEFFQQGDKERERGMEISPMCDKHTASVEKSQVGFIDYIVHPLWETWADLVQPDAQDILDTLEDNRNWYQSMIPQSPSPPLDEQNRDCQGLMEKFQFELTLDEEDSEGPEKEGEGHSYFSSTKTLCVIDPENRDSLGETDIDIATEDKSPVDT
Cytochrome P450 1A2 (Homo sapiens), sequence (P05177 whole entry, looked up): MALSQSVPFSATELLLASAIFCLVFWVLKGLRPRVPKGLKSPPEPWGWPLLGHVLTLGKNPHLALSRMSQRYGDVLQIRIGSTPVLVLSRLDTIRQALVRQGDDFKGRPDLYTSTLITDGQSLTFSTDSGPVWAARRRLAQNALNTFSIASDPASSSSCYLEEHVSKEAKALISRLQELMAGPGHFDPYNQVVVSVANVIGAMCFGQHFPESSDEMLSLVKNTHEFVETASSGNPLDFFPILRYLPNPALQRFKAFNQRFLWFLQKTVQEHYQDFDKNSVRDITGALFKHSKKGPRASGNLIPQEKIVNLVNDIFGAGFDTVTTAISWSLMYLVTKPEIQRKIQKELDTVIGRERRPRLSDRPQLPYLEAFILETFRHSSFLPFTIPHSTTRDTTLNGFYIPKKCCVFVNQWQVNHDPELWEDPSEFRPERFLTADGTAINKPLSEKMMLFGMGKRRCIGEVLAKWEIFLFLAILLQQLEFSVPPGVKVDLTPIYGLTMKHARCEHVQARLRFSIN
Alpha-galactosidase (Coffea arabica), sequence (Q42656 whole entry, looked up): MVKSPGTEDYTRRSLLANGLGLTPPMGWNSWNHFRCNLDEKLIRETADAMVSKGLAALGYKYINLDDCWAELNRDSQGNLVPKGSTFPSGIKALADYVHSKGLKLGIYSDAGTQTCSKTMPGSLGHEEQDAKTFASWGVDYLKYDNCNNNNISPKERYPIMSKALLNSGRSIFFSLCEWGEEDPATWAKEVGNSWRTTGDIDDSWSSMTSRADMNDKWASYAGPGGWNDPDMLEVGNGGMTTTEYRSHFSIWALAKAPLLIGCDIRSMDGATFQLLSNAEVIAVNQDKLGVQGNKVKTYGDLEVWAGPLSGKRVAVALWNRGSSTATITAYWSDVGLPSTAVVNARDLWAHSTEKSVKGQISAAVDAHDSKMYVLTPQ
Cytochrome P450 2D6 (Homo sapiens), sequence (P10635 whole entry, looked up): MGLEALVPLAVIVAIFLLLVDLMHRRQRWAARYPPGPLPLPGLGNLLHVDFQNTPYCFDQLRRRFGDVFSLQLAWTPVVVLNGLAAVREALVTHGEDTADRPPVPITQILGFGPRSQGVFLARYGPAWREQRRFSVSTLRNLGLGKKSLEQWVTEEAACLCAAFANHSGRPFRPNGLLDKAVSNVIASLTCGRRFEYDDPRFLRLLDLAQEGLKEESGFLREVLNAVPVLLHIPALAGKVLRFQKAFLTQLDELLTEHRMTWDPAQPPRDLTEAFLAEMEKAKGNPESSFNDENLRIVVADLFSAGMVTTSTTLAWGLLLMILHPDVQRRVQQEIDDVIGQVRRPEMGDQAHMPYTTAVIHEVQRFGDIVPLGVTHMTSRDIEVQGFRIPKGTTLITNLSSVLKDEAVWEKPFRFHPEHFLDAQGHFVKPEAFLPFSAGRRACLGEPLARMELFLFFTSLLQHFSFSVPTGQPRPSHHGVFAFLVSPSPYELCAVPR
Alpha-galactosidase A (Homo sapiens), sequence (P06280 whole entry, looked up): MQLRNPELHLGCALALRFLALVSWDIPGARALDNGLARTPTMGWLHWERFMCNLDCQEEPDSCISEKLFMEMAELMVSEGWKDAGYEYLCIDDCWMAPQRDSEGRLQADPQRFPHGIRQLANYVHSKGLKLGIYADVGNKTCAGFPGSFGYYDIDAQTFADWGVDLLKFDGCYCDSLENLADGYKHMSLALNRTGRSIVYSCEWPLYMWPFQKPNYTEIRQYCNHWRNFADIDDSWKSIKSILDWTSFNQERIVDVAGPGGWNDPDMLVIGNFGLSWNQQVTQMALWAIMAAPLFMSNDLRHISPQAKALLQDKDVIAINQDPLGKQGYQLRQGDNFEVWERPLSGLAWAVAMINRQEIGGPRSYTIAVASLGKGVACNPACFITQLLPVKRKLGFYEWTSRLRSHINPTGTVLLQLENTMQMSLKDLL
Pyruvate kinase PKM (Homo sapiens), sequence (P14618 whole entry, looked up): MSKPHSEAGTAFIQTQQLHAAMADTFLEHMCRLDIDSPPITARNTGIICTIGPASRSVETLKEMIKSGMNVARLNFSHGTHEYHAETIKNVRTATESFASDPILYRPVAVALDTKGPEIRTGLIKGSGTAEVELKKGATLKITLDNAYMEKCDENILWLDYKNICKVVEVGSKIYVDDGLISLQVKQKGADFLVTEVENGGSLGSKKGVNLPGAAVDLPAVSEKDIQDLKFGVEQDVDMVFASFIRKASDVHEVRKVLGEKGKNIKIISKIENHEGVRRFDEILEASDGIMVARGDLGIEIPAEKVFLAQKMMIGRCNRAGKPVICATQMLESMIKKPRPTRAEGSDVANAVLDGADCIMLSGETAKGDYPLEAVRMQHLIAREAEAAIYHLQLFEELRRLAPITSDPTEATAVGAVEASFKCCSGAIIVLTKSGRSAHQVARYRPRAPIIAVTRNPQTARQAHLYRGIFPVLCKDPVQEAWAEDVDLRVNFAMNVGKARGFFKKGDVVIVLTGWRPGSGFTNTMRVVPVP

CC(C)[C@@]1(NC(=O)[C@@H]2C[C@H]3c4cccc5[nH]cc(c45)C[C@@H]3N(C)C2)O[C@@]2(O)[C@H]3CCCN3C(=O)[C@@H](Cc3ccccc3)N2C1=O
active: Potency [6] 1.26 µM | Potency [7] 3.16 µM
inactive: Potency [1] | Potency [2] > 46 µM | Potency [3] > 46 µM | outcome [4] | outcome [5]

C[C@H]1CCC/C=C/C2C[C@H](O)CC2[C@H](O)/C=C/C(=O)O1 (stereo not given in full)
inactive: activity change, negative = inhibition [8] 5.62% | outcome [9] | Potency [2] > 20.6 µM

CN1CCc2cc3c(cc2[C@@H]1[C@H]1OC(=O)c2c1ccc1c2OCO1)OCO3
inactive: Potency [2] > 46 µM | Potency [3] > 46 µM | outcome [4] | outcome [5]
active: Potency [1] 15.8 µM and 12.6 µM | Potency [6] 3.98 µM | Potency [10] 15.8 µM | Potency [7] 100 nM and 15.8 nM

CO[C@@H](C)[C@](O)(C(=O)OC1=CCN2CC[C@H](O)[C@H]12)C(C)C
inactive: Potency [1] | Potency [2] > 46 µM | Potency [3] > 46 µM | outcome [4] | outcome [5] | Potency [6] | Potency [10] | Potency [7]

NC(=O)c1ccc(OC[C@H](O)CN2CC=C(c3ccc(F)cc3)CC2)cc1
active: Potency [14] 6.31 µM
inactive: activity change, negative = inhibition [8] 18.4% [at 38 µM] | Potency [2] > 46 µM | Potency [3] > 46 µM | outcome [5] | Potency [11] | Potency [12] | activation [13] -0.382% | Potency [15] | outcome [16] | outcome [17] | outcome [18] | outcome [19] | outcome [20]
